Test results: PubChem BioAssay
Calls of active or inactive are those of the source. Unless noted, how the calls were made is not given here.

Legend:
[1] = A549 cell viability effects, profiling panel, calcein-AM fluorescence, 48 h, basal (AID 1162); settings: higher = more signal; further: test concentration not given here
[2] = adipocyte viability effects, profiling panel, cell-based, 3T3-L1 adipocytes, calcein-AM fluorescence, 48 h, basal (AID 1163); settings: 3T3-L1 adipocytes viability, higher = more signal; further: test concentration not given here
[3] = HepG2 cell viability effects, profiling panel, calcein-AM fluorescence, 48 h, basal (AID 1164); settings: higher = more signal; further: test concentration not given here
[4] = MM1S cell viability effects, profiling panel, calcein-AM fluorescence, 48 h, basal (AID 1165); settings: higher = more signal;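 further: viability of MM1S multiple myeloma cells under basal unstimulated conditions; test concentration not given here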
[5] = basal RPMI8226 viability, no added stimulus, profiling panel, cell-based, calcein-AM fluorescence, 48 h, PK04 Diversity Set (AID 1166); settings: RPMI8226 myeloma viability, higher = more signal;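 further: cells grown under basal conditions without added stimulus; test concentration not given here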
[6] = basal HepG2 mitochondrial membrane potential changes, profiling panel, cell-based, JC-1 fluorescence, 24 h, 100 nL compound (AID 1167); settings: higher = more signal; further: test concentration not given here
[7] = basal 3T3-L1 adipocyte mitochondrial potential changes, profiling panel, cell-based, JC-1 fluorescence, 3T3-L1 adipocytes, 24 h, 100 nL compound (AID 1168); settings: JC-1 mitochondrial fluorescence, higher = more signal, called active from +8 up or from −8 down; further: test concentration not given here
[8] = basal RPMI8226 mitochondrial membrane potential changes, profiling panel, cell-based, JC-1 fluorescence, 24 h, 100 nL compound (AID 1169); settings: RPMI8226 myeloma, JC-1 mitochondrial potential fluorescence, higher = more signal; further: test concentration not given here
[9] = basal MM1S mitochondrial membrane potential changes, profiling panel, cell-based, JC-1 fluorescence, 24 h, 100 nL compound (AID 1170); settings: higher = more signal; further: test concentration not given here
[10] = A549 lung cancer cell viability effects, profiling panel, resazurin fluorescence, 24 h, PK04 Diversity Set (AID 1171); settings: higher = more signal, called active from +8 up or from −8 down; further: test concentration not given here
[11] = HepG2 liver cancer cell viability effects, profiling panel, resazurin fluorescence, 24 h, PK04 Diversity Set (AID 1172); settings: higher = more signal; further: test concentration not given here
[12] = basal S. cerevisiae growth modulation, no modifier, primary screen, OD600, strain BY4716, 24 h, basal condition (AID 1173); settings: OD600, 24 h, higher = more signal, called active from +8 up or from −8 down
[13] = MM1S myeloma cell viability, profiling panel, resazurin fluorescence, basal, 24 h, PK04 Diversity Set (AID 1174); settings: higher = more signal, called active from +8 up or from −8 down;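 further: MM1S multiple myeloma cell line; test concentration not given here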
[14] = target: Dihydroorotate dehydrogenase (quinone), mitochondrial (Plasmodium falciparum (isolate 3D7)) (UniProt Q08210); test: PfDHODH enzyme inhibitors, primary screen, biochemical, C-terminal His tag, absorbance 600 nm (AID 1175); settings: DCIP absorbance 600 nm, higher = more signal, called active from +8 up or from −8 down;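 further: recombinant parasite enzyme with a five histidine tag at its C terminus; test concentration not given here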
Dihydroorotate dehydrogenase (quinone), mitochondrial (Plasmodium falciparum (isolate 3D7)), sequence (Q08210 whole entry, looked up): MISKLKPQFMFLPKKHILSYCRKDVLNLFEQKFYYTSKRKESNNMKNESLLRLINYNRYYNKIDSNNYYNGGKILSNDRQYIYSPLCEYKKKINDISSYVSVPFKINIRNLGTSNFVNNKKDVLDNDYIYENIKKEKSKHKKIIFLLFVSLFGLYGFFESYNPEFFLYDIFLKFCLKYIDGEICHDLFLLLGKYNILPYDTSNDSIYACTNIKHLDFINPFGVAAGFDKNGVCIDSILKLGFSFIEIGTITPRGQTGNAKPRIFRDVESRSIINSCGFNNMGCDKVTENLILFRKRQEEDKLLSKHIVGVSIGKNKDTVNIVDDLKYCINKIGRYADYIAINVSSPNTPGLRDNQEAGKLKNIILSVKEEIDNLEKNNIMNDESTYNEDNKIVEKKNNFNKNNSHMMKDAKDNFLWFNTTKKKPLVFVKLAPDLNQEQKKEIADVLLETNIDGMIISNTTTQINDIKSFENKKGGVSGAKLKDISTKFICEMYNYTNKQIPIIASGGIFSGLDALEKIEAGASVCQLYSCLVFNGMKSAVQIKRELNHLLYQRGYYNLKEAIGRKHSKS

[15] = P. aeruginosa biofilm formation inhibitors, primary screen, strain PAO1, LB-PBS medium, absorbance 600 nm (AID 1176); further: test concentration not given here; settings: P. aeruginosa PAO1 growth/biofilm, A600, 12 h; higher = more signal
[16] = S. cerevisiae RM11-1a growth modifiers, primary screen, strain RM11-1a, OD600, basal, 24 h (AID 1177); settings: OD600, 24 h, higher = more signal, called active from +8 up or from −8 down;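 further: cultures grown under basal conditions with no added stressor; test concentration not given here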
[17] = E. coli acrAB mutant growth effects, primary screen, E. coli filamentation inducers, strain DRC39, OD650, 24 h (AID 1178); settings: higher = more signal, called active from +8 up or from −8 down;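 further: growth measured as culture turbidity by optical density at 650 nm; test concentration not given here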
[18] = E. coli acrAB mutant growth effects, primary screen, E. coli filamentation inducers, strain DRC39, OD650, 48 h (AID 1179);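 further: screen aims at cell division blockers that make cells filament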; settings: E. coli DRC39 delta-acrAB growth, higher = more signal, called active from +8 up or from −8 down
[19] = RPMI8226 myeloma cell viability, profiling panel, resazurin fluorescence, basal, 24 h, PK04 Diversity Set (AID 1180); settings: higher = more signal;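 further: RPMI8826 multiple myeloma cell line at 5000 cells per well; test concentration not given here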
[20] = target: E3 ubiquitin-protein ligase XIAP (Homo sapiens) (UniProt P98170); test: XIAP binders, primary screen, biophysical, small-molecule microarray, fluorescence 635 nm (AID 1181); settings: small-molecule microarray binding, higher = more signal;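 further: score merges 667 nm emission and signal to noise over triplicate slides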
E3 ubiquitin-protein ligase XIAP (Homo sapiens), sequence (P98170 whole entry, looked up): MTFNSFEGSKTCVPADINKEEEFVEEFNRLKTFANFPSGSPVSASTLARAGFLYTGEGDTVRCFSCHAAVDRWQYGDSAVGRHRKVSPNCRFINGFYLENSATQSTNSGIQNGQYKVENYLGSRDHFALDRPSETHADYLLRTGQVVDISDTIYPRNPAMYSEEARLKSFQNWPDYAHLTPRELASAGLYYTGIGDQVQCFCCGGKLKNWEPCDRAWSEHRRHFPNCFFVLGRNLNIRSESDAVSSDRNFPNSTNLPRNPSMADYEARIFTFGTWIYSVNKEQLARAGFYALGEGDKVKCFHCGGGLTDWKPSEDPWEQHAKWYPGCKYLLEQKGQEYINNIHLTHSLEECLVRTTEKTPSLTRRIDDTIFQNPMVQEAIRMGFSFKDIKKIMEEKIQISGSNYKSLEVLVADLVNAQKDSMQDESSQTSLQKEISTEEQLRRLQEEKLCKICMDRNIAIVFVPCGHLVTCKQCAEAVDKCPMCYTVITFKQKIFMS

Compound | z-score [1] | z-score [2] | z-score [3] | z-score [4] | z-score [5] | z-score [6] | z-score [7] | z-score [8] | z-score [9] | z-score [10] | z-score [11] | z-score [12] | z-score [13] | composite z-score [14] | z-score [15] | z-score [16] | z-score [17] | z-score [18] | z-score [19] | composite z-score [20]
CC(C)(C)OC(=O)CC[C@]1(C(=O)NCc2ccccc2)N=C(c2ccc(OCCCO)cc2)O[C@H]1c1ccccc1CN=[N+]=[N-] | 0.858 | -0.0665 | 2.17 | -0.863 | 0.213 | 1.17 | 0.0993 (inactive) | -0.518 | -0.773 | -0.768 (inactive) | -1.08 | 0.103 (inactive) | -1.49 (inactive) | 0.281 (inactive) | 0.702 (inactive) | 0.53 (inactive) | 0.414 (inactive) | 0.391 (inactive) | -0.551 | 0.0942
C=CC[C@]1(C(=O)NCCN2CCOCC2)N=C(c2ccc(OCCCO)cc2)O[C@H]1c1ccccc1CN=[N+]=[N-] | 0.779 | 0.885 | 0.187 | 0.81 | -0.221 | 2.76 | 0.0141 (inactive) | -1.08 | -0.244 | 1.2 (inactive) | 0.735 | -1.01 (inactive) | 0.33 (inactive) | 0.453 (inactive) | -1.17 (inactive) | 0.724 (inactive) | 1.31 (inactive) | 0.351 (inactive) | 0.485 | -0.209
C=CCC(OC(C)=O)[C@@H]1[C@@H](N(Cc2cccc3ccccc23)C(=O)c2cccc3ccccc23)c2cc(OCCCO)ccc2N1C(=O)c1ccc(-c2ccccc2)cc1 (stereo not given in full) | -0.545 | 0.511 | 0.571 | 0.425 | 0.0712 | 1.61 | -0.632 (inactive) | 0.72 | -0.177 | -0.227 (inactive) | -0.333 | 0.134 (inactive) | -1 (inactive) | 0.136 (inactive) | -0.309 (inactive) | -0.56 (inactive) | 0.161 (inactive) | -0.123 (inactive) | -0.569 | -0.232
CC(CO)N1C(=O)[C@@H]2[C@H]3C(=O)OCC=C[C@H]3OC23C=CCN(Cc2ccccc2)C(=O)[C@@H]13 (stereo not given in full) | -0.0849 | 0.847 | -1.35 | 1.17 | 0.0239 | -0.378 | 0.508 (inactive) | -0.0286 | 0.491 | 0.881 (inactive) | 1.44 | -0.319 (inactive) | 1.01 (inactive) | -1.07 (inactive) | 0.745 (inactive) | -1.21 (inactive) | 0.518 (inactive) | 0.075 (inactive) | 1.28 | 0.184
CC1CC/C=C\[C@H]2OC34C=CCN(c5ccc(Cl)cc5)C(=O)[C@H]3N(CCCCCO)C(=O)[C@]4(C)C2C(=O)O1 (stereo not given in full) | -0.0287 | -0.607 | 0.843 | 0.743 | -0.381 | -0.197 | -0.0396 (inactive) | -0.909 | 1.27 | -0.194 (inactive) | -0.773 | 0.0314 (inactive) | 0.421 (inactive) | 1.22 (inactive) | -0.801 (inactive) | 0.0329 (inactive) | -0.113 (inactive) | 0.227 (inactive) | 0.0738 | 0.102
[N-]=[N+]=NCc1ccccc1[C@H]1OC(c2ccc(OCCCO)cc2)=N[C@@]1(CCS(=O)(=O)c1ccccc1)C(=O)NCC(O)CO (stereo not given in full) | -0.257 | 0.538 | 0.0325 | -0.381 | 0.429 | -1.57 | 0.466 (inactive) | -0.221 | -1.78 | -0.317 (inactive) | 0.044 | 0.323 (inactive) | -0.315 (inactive) | 1.09 (inactive) | 1.76 (inactive) | 1.64 (inactive) | 0.852 (inactive) | -0.679 (inactive) | 0.0345 | -0.0553
CCCNC(=O)[C@@H]1c2ccccc2C(=O)N(C(C)C)[C@H]1c1ccc(CO)cc1 | 0.678 | 0.306 | 0.997 | 0.92 | -0.34 | 1.81 | 1.82 (inactive) | -0.119 | -0.695 | 0.136 (inactive) | 0.321 | 0.121 (inactive) | 0.551 (inactive) | -0.185 (inactive) | 0.127 (inactive) | 0.846 (inactive) | 0.313 (inactive) | 1.31 (inactive) | 0.497 | -0.237
COCCOC(=O)N1C(=O)[C@@]2(c3cc(C#CC4=CCCCC4)ccc31)[C@H](c1ccc(OCCO)cc1)N1[C@H](c3ccccc3)[C@H](c3ccccc3)OC(=O)[C@H]1[C@@H]2C(=O)N1CCN(c2ncccn2)CC1 | -0.471 | 1.18 | 0.47 | -0.759 | -0.774 | 0.955 | 1.46 (inactive) | -0.333 | -1.01 | 0.468 (inactive) | 0.205 | 1.7 (inactive) | 0.0789 (inactive) | -1.42 (inactive) | 2.28 (inactive) | 1.78 (inactive) | -0.294 (inactive) | 0.0375 (inactive) | 0.621 | 0.0219
C=CCOC(=O)[C@H]1[C@@H]2C(=O)O[C@@H](c3ccccc3)[C@@H](c3ccccc3)N2[C@@H](c2ccc(OCCOC(=O)[C@H]3C[C@H]4C(=O)N[C@@H](CC(C)C)C(=O)N4[C@H]3c3cccc(OCCO)c3)cc2)[C@]12C(=O)Nc1ccc(I)cc12 | -0.681 | 0.329 | 0.281 | -1.15 | -0.0034 | 1.69 | 0.681 (inactive) | -0.762 | -0.7 | -0.0975 (inactive) | -0.054 | 1.9 (inactive) | -0.414 (inactive) | 0.124 (inactive) | 2.9 (inactive) | 0.447 (inactive) | -0.0744 (inactive) | -0.62 (inactive) | -0.385 | -0.0174
